Assay outcomes deposited in PubChem BioAssay by National Center for Advancing Translational Sciences (NCATS).
This is one part of a sample in which hits are shown more often than they occur.
FH mod – Identification of activators of human fumarate hydratase by quantitative high-throughput screening. Potency, µM (doses to about 79.9 µM), for inactives: at the top dose activity change, negative = inhibition, usual class: inhibitors. FH coupled MDH/diaphorase resazurin fluorescence, 15 min. 54,000 tested, 0.22% active; note: potency is the fitted concentration of half-maximal effect; % is set by controls: 0 for no effect and ±100 for the full control effect; the screen sought activators but most active calls are inhibition curves; nearly all actives have a fitted effect of over 45% in size
Target sequence (P07954 whole entry, looked up): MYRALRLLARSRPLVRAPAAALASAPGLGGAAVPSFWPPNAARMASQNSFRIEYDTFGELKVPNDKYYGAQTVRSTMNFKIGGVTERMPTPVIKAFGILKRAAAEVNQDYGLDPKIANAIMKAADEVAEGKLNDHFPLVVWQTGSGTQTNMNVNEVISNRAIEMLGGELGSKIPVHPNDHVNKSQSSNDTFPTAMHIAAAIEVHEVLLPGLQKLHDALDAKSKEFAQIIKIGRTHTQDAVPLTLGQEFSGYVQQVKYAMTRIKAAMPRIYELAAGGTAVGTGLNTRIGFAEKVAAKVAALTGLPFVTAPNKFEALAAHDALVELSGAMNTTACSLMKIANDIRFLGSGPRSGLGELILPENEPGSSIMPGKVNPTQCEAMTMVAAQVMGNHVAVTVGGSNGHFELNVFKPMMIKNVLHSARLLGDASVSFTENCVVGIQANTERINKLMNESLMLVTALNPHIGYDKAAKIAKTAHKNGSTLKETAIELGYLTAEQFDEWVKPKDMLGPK
NTMT1 inhibitor – Primary qHTS for Inhibitors of N-terminal methyltransferase 1 (NTMT1): MTaseGlo Assay | NTMT1 MTase-Glo SAH luminescence, purified enzyme | 59,000 tested, 2.5% active | AID 1645870, 2021 | Potency, µM (top dose mostly 114 µM), inactives show top-dose activity change, negative = inhibition, hits mostly inhibitors;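 note: potency is the fitted concentration of half-maximal effect; plate controls were DMSO vehicle for no effect and no enzyme for full effect; nearly all actives have a fitted effect of over 65% in size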
DYRK1A inh-1 – Assay for Inhibitors of Dual-Specificity Tyrosine-(Y)-Phosphorylation Regulated Kinase 1A (Kinase-Glo assay); shares compounds with NTMT1 inhibitor; recombinant DYRK1A, Kinase-Glo ATP depletion luminescence; Potency, µM (titrated, usually from 76.9 µM), for inactives: at the top dose activity change, negative = inhibition, hits mostly inhibitors; 100 tested, 80% active; AID 2705, 2010
CLK4 inh – Kinase Inhibition Study on Inhibitors of CDC-like Kinase 4 (Reaction Biology data): SAR round 2; shares compounds with NTMT1 inhibitor; Reaction Biology kinase assay, 10 uM ATP; Potency, µM, usual class: inhibitors; 65 tested, 100% active; calls by dose curve
DYRK1A inh-2 – Kinase Inhibition Study on Inhibitors of Dyrk1a (Reaction Biology data); Potency, µM, most hits filed as inhibitors; AID 504424, 2011; Reaction Biology kinase assay, 10 uM ATP; shares compounds with NTMT1 inhibitor; 65 tested, 90% active;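 active = compounds that showed inhibition of Dyrk1a and received a fitted potency; inactive = compounds that showed no inhibition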
CLK2 RBC – Kinase Inhibition Study on Inhibitors of CDC-like Kinase 2 (Reaction Biology data); 65 tested, 90% active; shares compounds with NTMT1 inhibitor; Reaction Biology kinase assay, 10 uM ATP; AID 504427, 2011; Potency, µM, hits mostly inhibitors;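 active = compound that inhibits Clk2 kinase in the dose series, with an IC50 potency reported; inactive = no inhibition seen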
CLK3 RBC – Kinase Inhibition Study on Inhibitors of CDC-like Kinase 3 (Reaction Biology data) | recombinant CLK3 kinase assay, 10 uM ATP | shares compounds with NTMT1 inhibitor | Potency, µM, most hits filed as inhibitors | 65 tested, 40% active;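 active = compounds that inhibited Clk3 enough in the ten-dose series to give a half-maximal potency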
DYRK1B RBC – Kinase Inhibition Study on Inhibitors of Dyrk1b (Reaction Biology data). shares compounds with NTMT1 inhibitor. 65 tested, 80% active. AID 504429, 2011. Potency, µM, actives largely listed as inhibitors. Recombinant Dyrk1b kinase assay, 10 uM ATP;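 active = compounds whose dose response shows an inhibitor phenotype against the kinase Dyrk1b; inactive = compounds showing no inhibitor phenotype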
CLK1 inh – Kinase Inhibition Study on Inhibitors of CDC-like Kinase 1 (Reaction Biology data); shares compounds with NTMT1 inhibitor; 65 tested, 90% active; recombinant Clk1 kinase assay, 10 uM ATP; Potency, µM, most hits filed as inhibitors;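 active = compounds that block the splicing kinase Clk1 enough to give a fitted half-inhibition concentration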
NNMT counter – Counterscreen qHTS for Inhibitors of N-terminal methyltransferase 1 (NTMT1): NNMT MTaseGlo assay; shares compounds with NTMT1 inhibitor; 120 tested, 10% active; NNMT MTase-Glo luminescence, SAH detection; Potency, µM (series often up to 57.1 µM), for the others: at the top dose activity, negative = inhibition, usual class: inhibitors
Active calls of the source: *; i = inactive; u = inconclusive; x = no result shown; [ ] = another dose, or the depositor's remark. Unless noted, calls come from the whole dose curve; as a rule, active = well fitted curve in the direction sought with a large enough effect; inconclusive = small, poorly fitted or top-dose-only effect, or another doubt; inactive = no such curve, though single readings can be large; an effect the other way counts as inactive or inconclusive.

SMILES	FH mod	NTMT1 inhibitor	DYRK1A inh-1	others
NCC(CNc1nc(Nc2cccc(NC(=O)N3CCCC3)c2)ncc1I)C(=O)c1cccs1 (stereo unspecified)	0%	u	x	NNMT counter=u
Cc1csc(CNc2ncnc3ccc(-c4ccc5c(c4)OCO5)cc23)n1	x	-27%	x
CN(C)CCNC(=O)NC[C@H]1CC[C@@H]2[C@H](O1)c1cc(C(F)(F)F)ccc1N[C@H]2c1ccccc1	x	-14%	x
c1nc(NCc2ccc3c(c2)OCO3)c2cc(-c3ccc4c(c3)OCCO4)ccc2n1	x	-2%	x
CN1CCCC1CCNc1ncnc2ccc(-c3ccc4c(c3)OCO4)cc12 (stereo unspecified)	x	-29%[57.5 µM]	4.1µM*	CLK4 inh=7.1*;DYRK1A inh-2=5.6µM*;CLK2 RBC=8.6µM*;CLK3 RBC=i;DYRK1B RBC=8.2µM*;CLK1 inh=5.2µM*
COc1cc(C(=O)N2CCC(N3CCN(C)CC3)CC2)ccc1Nc1ncc2c(n1)N(C)c1ccccc1C(=O)N2C	11%	-14%	x
N#Cc1cccc(-c2c[nH]c3ncnc(N4CCOCC4)c23)c1	-4%	16µM*	x	NNMT counter=u
O=c1[nH]c(CCl)nc2sc3c(c12)CCC3	x	-3%	x
OCc1ccc(-c2ccc(-c3ccc(CO)s3)o2)s1	1%[53.3 µM]	u	x	NNMT counter=-28%[28.6 µM]
CS(=O)(=O)Nc1ccc(-c2nc(NCc3ccc(-c4ccnc(C(F)(F)F)c4)cc3)c3ccccc3n2)cc1	x	7%	x
CCOC(=O)c1ccc(-c2ccc3ncnc(NCc4ccc(C)o4)c3c2)o1	x	u	5.8µM*
CCOC(=O)c1ccc(-c2ccc3ncnc(NCc4cccs4)c3c2)o1	x	x	1.5µM*	CLK4 inh=0.088*;DYRK1A inh-2=1.4µM*;CLK2 RBC=8.5µM*;CLK3 RBC=i;DYRK1B RBC=4.3µM*;CLK1 inh=0.8µM*
Cc1ccc(-n2cnc3cc(C(=O)N4CCCCC4)ccc32)cc1	x	2%	x
CN(C)CCNc1ncnc2ccc(-c3ccc4c(c3)OCO4)cc12	x	u	1.6µM*	CLK4 inh=1.9*;DYRK1A inh-2=1.4µM*;CLK2 RBC=15µM*;CLK3 RBC=i;DYRK1B RBC=7.3µM*;CLK1 inh=4.2µM*
